Outcome and AC50 data for 14 compounds are collected here from PubChem BioAssay (EPA / NIEHS).

SMILES strings stand for the structures. Several values for one entry are separate records, joined by “and”; a condition that tells them apart may be missing. Equal values may be shown once. A structure can be active in one record and inactive in another. Activity calls are given as the source filed them. The calls were made as follows: active = hit-call score of the fitted dose curve at least 0.9, where 1 is the maximum; inactive = score below 0.9.

Read-out in test [1]: Interferon-gamma inducible Protein 10 (IP10), CXCL10 (gene 3627)
Nature of the test: BSK_hDFCGF_IP10: BioMAP Diversity Plus: hDFCGF Assay for Interferon-gamma inducible Protein 10 (IP10) Biomarker Activity (AID 2283053). As to conditions: primary human foreskin fibroblasts; actives raise or lower the signal. The method in brief: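 IP-10 levels, quantified by ELISA, are taken from human foreskin fibroblast cultures 24 h after chemical treatment, with DMSO serving as negative control and baseline for bidirectional analysis.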

Read-out in test [2]: Urokinase-type plasminogen activator receptor (uPAR), PLAUR (gene 5329)
Nature of the test: BSK_CASM3C_uPAR: BioMAP Diversity Plus: CASM3C Assay for Urokinase-type plasminogen activator receptor (uPAR) Biomarker Activity (AID 2283054).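 Also: cell-surface uPAR protein level quantified by ELISA.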 As to conditions: primary human coronary artery smooth muscle cells; actives raise or lower the signal.

Read-out in test [3]: Vascular cell adhesion molecule 1 (VCAM1), VCAM1 (gene 7412)
Briefly: BSK_CASM3C_VCAM1: BioMAP Diversity Plus: CASM3C Assay for Vascular cell adhesion molecule 1 (VCAM1) Biomarker Activity (AID 2283055).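 Also: VCAM-1 protein level quantified by ELISA on the cells.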 As to conditions: primary human coronary artery smooth muscle cells; actives raise or lower the signal.

Read-out in test [4]: Collagen III, COL3A1 (gene 1281)
Briefly: BSK_hDFCGF_CollagenIII: BioMAP Diversity Plus: hDFCGF Assay for Collagen III Biomarker Activity (AID 2283056). Particulars: primary human foreskin fibroblasts; actives raise or lower the signal. A digest of the protocol: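 ELISA readout of Collagen III in human dermal (foreskin) fibroblasts, taken 24 h post-treatment. Gain or loss relative to DMSO vehicle fitted in both directions.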

Read-out in test [5]: Epidermal growth factor receptor (EGFR), EGFR (gene 1956)
Briefly: BSK_hDFCGF_EGFR: BioMAP Diversity Plus: hDFCGF Assay for Epidermal growth factor receptor (EGFR) Biomarker Activity (AID 2283057). As to conditions: primary human foreskin fibroblasts; actives raise or lower the signal. A digest of the protocol: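 Measured by ELISA: EGFR levels on primary human foreskin fibroblasts 24 h after chemical treatment, analysed relative to DMSO with bidirectional fitting.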

Read-out in test [6]: Interleukin-8 (IL8), CXCL8 (gene 3576)
Briefly: BSK_hDFCGF_IL8: BioMAP Diversity Plus: hDFCGF Assay for Interleukin-8 (IL8) Biomarker Activity (AID 2283058). Particulars: primary human foreskin fibroblasts; actives raise or lower the signal. A digest of the protocol:
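IL-8 levels read by ELISA at 24 hours after dosing human skin fibroblast cultures. Parallel SRB staining assessed overt cytotoxicity, and gain or loss of signal was fitted against DMSO control.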

Test [7] is described as follows: BSK_hDFCGF_Proliferation: Cell Proliferation Assessment in the BioMAP Diversity Plus: hDFCGF Assay (AID 2283059).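 Also: curves fitted for both rise and fall of signal versus DMSO baseline.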 As to conditions: primary human foreskin fibroblasts. The method in brief: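 Total protein read at 560 nm after 0.1% SRB staining of TCA-fixed human skin fibroblasts, […]. Activity is fitted in both directions relative to DMSO as baseline.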

Read-out in test [8]: Macrophage colony-stimulating factor (MCSF), CSF1 (gene 1435)
Nature of the test: BSK_hDFCGF_MCSF: BioMAP Diversity Plus: hDFCGF Assay for Macrophage colony-stimulating factor (MCSF) Biomarker Activity (AID 2283060). As to conditions: primary human foreskin fibroblasts; actives raise or lower the signal. The method in brief: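 M-CSF levels read by ELISA at 24 h post-dosing in human skin fibroblasts. Parallel cultures stained with SRB assessed cytotoxicity at the same time point; response fitted in both directions against the DMSO baseline.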

A short description of test [9]: BSK_hDFCGF_SRB: Viability Assessment in the BioMAP Diversity Plus: hDFCGF Assay (AID 2283061).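 Also: cells exposed to compound for 24 h before the read.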 As to conditions: primary human foreskin fibroblasts. A digest of the protocol: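 Viability was read as total protein: after 10% TCA fixation, wells were stained with 0.1% sulforhodamine B and read at 560 nm. Primary human foreskin fibroblasts were dosed for 24 h, with bidirectional fitting versus DMSO.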

Read-out in test [10]: TIMP metallopeptidase inhibitor 1 (TIMP1), TIMP1 (gene 7076)
Nature of the test: BSK_hDFCGF_TIMP1: BioMAP Diversity Plus: hDFCGF Assay for TIMP metallopeptidase inhibitor 1 (TIMP1) Biomarker Activity (AID 2283062). As to conditions: primary human foreskin fibroblasts; actives raise or lower the signal. A digest of the protocol: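 TIMP-1 measured by ELISA 24 h after chemical dosing of primary human skin fibroblasts, with gain or loss fitted relative to DMSO. Parallel SRB staining (560 nm) monitored overt cytotoxicity.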

For `Oc1cc2ccccc2cc1O`, the outcome in test [1], in [2], in test [3], in test [5], in test [6] and in [8] was inactive. In addition, the outcome in test [9] and in test [10] was inactive. The AC50 was 20 µM (active) in [4] and 29.7 µM (active) in test [7].

`CCC(C)c1ccccc1O` (centres undefined): the result in [1], in [2], in test [3], in test [4], in test [5] and in test [6] was inactive. Also, the outcome in test [7], in test [8], in test [9] and in [10] was inactive.

As for `C=CC(C)(CCC=C(C)C)OC(C)=O` (centres undefined), the outcome in test [1], in test [4], in [5], in test [6], in test [8] and in test [10] was inactive. The AC50 in test [2] was 20 µM (active); in [3], 34.6 µM (active); in [7], 24.7 µM (active); in test [9] it was 36.1 µM (active).

Take `O=C(O)CCC(F)(F)C(F)(F)C(F)(F)C(F)(F)C(F)(F)C(F)(F)F`: the result in [1], in test [2], in test [3], in test [4], in test [5] and in test [6] was inactive. Moreover, the result in [7], in [8], in test [9] and in [10] was inactive.

On to `Oc1c(Cl)cc(Cl)cc1Sc1cc(Cl)cc(Cl)c1O`, for which the concentration at half-maximal activity (AC50) in test [1] was 1.66 µM (active) and 1.94 µM (active); in test [2], 20 µM (active) and 18.3 µM (active); in [3], 20 µM (active) and 12.7 µM (active); in test [4], 1.39 µM (active) and 455 nM (active); in test [5], 0.236 µM (active); in test [6], 4.43 µM (active) and 4.46 µM (active). The AC50 in [7] is 1.08 µM (active) and 148 nM (active); in test [8], 1.46 µM (active) and 1.59 µM (active); in test [9] it was 1.67 µM (active) and 1.78 µM (active); in test [10], 2.06 µM (active) and 1.74 µM (active). Moreover, in [5], the outcome was inactive.

Regarding `CS(=O)(=O)c1ccc([C@@H](CC2CCCC2)C(=O)Nc2cnccn2)cc1Cl`, the outcome in [1], in test [3], in test [4], in [5], in test [6] and in [8] was inactive. The outcome in test [9] and in test [10] was inactive. The half-maximal activity concentration (AC50) in test [2] is 26.3 µM (active); in [7], 20 µM (active).

Take `CCCCC(CC)C(=O)O` (centres undefined): the result in test [1], in test [2], in test [3], in test [4], in [5] and in test [6] was inactive. Besides, the result in test [7], in test [8], in [9] and in [10] was inactive.

As for `C=COC(=O)C(C)(C)CCCCCC`, the AC50 was 35 µM (active) in test [1]; 20 µM (active) in test [2]; 33.2 µM (active) in test [3]; 31.2 µM (active) in [4]; 31 µM (active) in [6]; 31.7 µM (active) in test [7]. Further, the values for the AC50 in test [8], in test [9] and in [10] were 35000 nM (active), 37.5 µM (active) and 28.5 µM (active), respectively. Further, the outcome in [5] was inactive.

Turning to `CN(CCO)S(=O)(=O)C(F)(F)C(F)(F)C(F)(F)C(F)(F)C(F)(F)C(F)(F)C(F)(F)C(F)(F)F`, the outcome in test [1], in test [2], in [3], in test [4], in [5] and in test [6] was inactive. The result in [7], in test [8], in [9] and in [10] was inactive. For the same compound, in test [8], the AC50 was 41.4 nM (active).

`O=C(O)CCC(F)(F)C(F)(F)C(F)(F)C(F)(F)C(F)(F)F`: the outcome in test [1], in test [2], in test [3], in test [4], in test [5] and in test [6] was inactive. Moreover, the outcome in test [7], in test [8], in test [9] and in [10] was inactive. Also, the half-maximal activity concentration (AC50) in test [8] was 220 nM (active).

In the case of `Cc1cccc2c1ccc1ccccc12`, the outcome in test [1], in [2], in [3], in test [4], in test [5] and in test [6] was inactive. The outcome in test [7], in [8], in test [9] and in [10] was inactive.

For `C[C@]12CC[C@@H]3c4ccc(O)cc4CC[C@H]3[C@@H]1C[C@@H](O)[C@@H]2O`, the result in [1], in [2], in [3], in test [4], in test [5] and in [6] was inactive. Further, the result in test [7], in test [8], in [9] and in [10] was inactive.

Take `O=P(O)(O)CCC(F)(F)C(F)(F)C(F)(F)C(F)(F)C(F)(F)C(F)(F)C(F)(F)C(F)(F)F`: the result in [1], in test [2], in test [3], in [5], in [6] and in [8] was inactive. The outcome in test [9] and in test [10] was inactive. Besides, the half-maximal activity concentration (AC50) in test [4] was 11.7 µM (active) and 9.02 µM (active); in test [5] it was 29 µM (active); in [7] it was 39.9 µM (active) and 49.4 µM (active).

Take `O=C(O)C(F)(F)OC(F)(F)C(F)(F)OC(F)(F)C(F)(F)OC(F)(F)C(F)(F)C(F)(F)C(F)(F)F`: the AC50 in test [1] is 10.1 µM (active) and 9.36 µM (active); in test [3] it was 24.8 µM (active) and 30 µM (active); in test [4], 10.9 µM (active) and 9.27 µM (active); in test [6], 21.9 µM (active) and 21.2 µM (active); in test [7], 7.93 µM (active) and 8.07 µM (active); in test [8], 11.6 µM (active) and 10.5 µM (active). Also, the AC50 in test [9] is 8.7 µM (active) and 8.8 µM (active); in test [10], 10.6 µM (active) and 8.08 µM (active). The result in test [2] and in test [5] was inactive.

Broadly, the AC50 is the midpoint of the concentration-response curve, whichever way the signal moves.
